# G9a block = inhibitors of human histone lysine methyltransferase G9a | Q96KQ7 | G9a H3K9 monomethylation, AlphaScreen, 2 h | Potency, µM (highest dose often 102 µM), hits mostly inhibitors | 350,000 compounds, 8.8% hits | AID 504332; note: nearly all actives have a fitted effect of over 75% in size
#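 Step 1: enzyme (final 20 nM) with compound, 15 min RT. Step 2: substrate peptide 500 nM and SAM 20 uM, 2 h RT. Step 3: anti-H3K9me1 antibody and AlphaScreen beads, 10 min, then plate read.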
# JMJD2A Tudor = blocks the human JMJD2A Tudor domain. O75164. AlphaScreen JMJD2A-Tudor / H3K4me3 peptide binding. Potency, µM (series often up to 114 µM), actives largely listed as inhibitors. 390,000 compounds, 4.4% hits. AID 504339; note: nearly all actives have a fitted effect of over 50% in size
# HP1b chromo inh = blocks HP1-beta chromodomain binding to methylated histone tails; AlphaScreen HP1-beta / biotin-H3K9me3 peptide binding; Potency, µM (top dose mostly 114 µM), usual class: inhibitors; 390,000 compounds, 0.56% hits; note: nearly all actives have a fitted effect of over 70% in size
#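 AlphaScreen: HP1-beta (50 nM) preformed 30 min with biotin-H3(1-18)K9me3 peptide (50 nM) in PBS pH 7.4, 0.01% Tween-20. Compound added for 30 min at RT, then streptavidin donor/nickel chelate acceptor beads (10 ug/mL) for 30 min.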
# PLK1 PBD inh = inhibitors of human PLK1 polo-box domain binding; P53350; 360,000 compounds, 2.8% hits; Plk1 PBD binding of FITC phosphopeptide, fluorescence polarization; Potency, µM, actives largely listed as inhibitors; note: series mostly up to about 57 µM; nearly all actives have a fitted effect of over 65% in size
# Sfp PPTase inh = Sfp phosphopantetheinyl transferase inhibition; Q9F4F7; Biochemical Sfp PPTase activity, qHTS; Potency, µM, actives largely listed as inhibitors; 310,000 compounds, 3.5% hits;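 note: the enzyme is Sfp with the accession as filed and its product quenches rhodamine fluorescence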
#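 After 15 min at room temperature with compound, 15 nM Sfp received 5 uM rhodamine-CoA plus 12.5 uM BHQ-2-ybbR (50 mM Hepes pH 7.6, 10 mM MgCl2). Rate came from the fluorescence difference over 30 min, ex 525/em 598 nm.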
# BAZ2B block = blocks human BAZ2B. Q9UIF8. AlphaScreen BAZ2B-H3K14Ac peptide displacement. Potency, µM (series often up to 114 µM), most hits filed as inhibitors. 360,000 compounds, 4.4% hits. AID 504333; note: nearly all actives have a fitted effect of over 60% in size
#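 BAZ2B (50 nM) with biotin-H3(5-23)K14Ac peptide (50 nM) in PBS pH 7.4, 0.01% Tween-20, preformed 30 min, then compound 30 min at room temperature; top concentration 110uM. AlphaScreen streptavidin donor/nickel chelate acceptor beads (10 ug/mL final), 20 min dark, signal read.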
# Hits are given with their value; n = inactive; u = inconclusive; x = no result given; [ ] = another dose, or the depositor's remark. Only some compounds are listed: those with a hit (about 12% of all), similar ones and a draw of the others. Calls come from the whole dose curve; as a rule, active = well fitted curve in the direction sought with a large enough effect; inconclusive = small, poorly fitted or top-dose-only effect, or another doubt; inactive = no such curve, though single readings can be large; an effect the other way counts as inactive or inconclusive.
SMILES,G9a block,JMJD2A Tudor,HP1b chromo inh,PLK1 PBD inh,Sfp PPTase inh,BAZ2B block
O=C(N/N=C/c1cccnc1)c1ccccc1OCc1cccc(Br)c1,n,n,n,n,n,x
S=c1[nH]nc(-c2cccs2)n1/N=C/c1cn(-c2ccccc2)nc1-c1ccccc1,n,u,u,n,n,u
O=C(CCc1c[nH]c2ccccc12)N1CCCCCCC1,n,n,n,n,n,u
O=C(O)CCC(=O)Nc1ccccc1Oc1ccccc1,n,20µM,n,27µM,n,n
COCCn1c(-c2ccc(OC)cc2)cnc1SCC(=O)Nc1ccc(OC)cc1OC,u,n,n,u,n,45µM
COc1cc(Nc2ccn3nccc3n2)cc(OC)c1OC,x,x,x,n,x,x
Cc1ccc(S(=O)(=O)N(CC(=O)NCCSCc2ccco2)c2ccc(F)cc2)cc1,x,x,x,x,56.2µM,u
Cc1ccc(-c2[nH]ncc2CNC(C)c2ccccc2)cc1 (stereo not given),x,4.47µM,u,x,x,x
Cc1cccc(C(=O)N2CCc3cc(CNC(=O)CCc4ccccc4)ccc32)c1,n,n,n,x,x,n
O=C(Nc1cc(-c2nc3ccccc3s2)ccc1Cl)c1cc2ccccc2o1,n,n,n,x,x,n
COc1ccc(-c2nnc(NC(=O)c3ccc(S(=O)(=O)N4COCC4(C)C)cc3)o2)cc1,n[2.33 µM],n[11.4 µM],n,u,n,56µM
Cc1ccc(C2=NOC3(CC(=O)N(c4ccc(C)cc4)C3=O)C2)cc1 (stereo not given),x,n,n,n,n,n
CC1Sc2ccc(C(=O)Nc3ccc(S(=O)(=O)N(C)C)cc3)cc2NC1=O (stereo not given),32µM,n,n,n,x,n
CCSc1ncc(Cl)c(C(=O)Nc2ccc(S(=O)(=O)N3CCCCC3CC)cc2)n1 (stereo not given),n,n,n,x,x,n
COc1ccc(Nc2c(C)cccc2C)cc1,n,n,n,n,n,n
COc1ccc(OC)c(NC(=O)CSc2nnc(-c3cnccn3)n2C)c1,n,n,n,n,n,n
C[C@H]([C@H](C)N1CC(=O)NC(=O)C1)N1CC(=O)NC(=O)C1,2.2µM,x,x,x,u,x
Cc1[nH]c(=O)c(C#N)c(C)c1Cl,n,n,n,n,n,n
CCN(N=O)[C@@H](Cc1ccccc1)CN(N=O)[C@@H](Cc1ccccc1)CN(C)N=O,n,n,n,n,n,n
COc1ccc(N2CCN(C(=O)c3[nH]c4ccc(OC)cc4c3C)CC2)cc1,40µM,28µM,u,27µM,n,u
O=C(CN1CCCCCC1)NCCc1ccc(F)cc1,8.9µM,3.5µM,u,n,u,50µM
COc1ccc(C2c3ccc4ccccc4c3Oc3ncn(CCCO)c(=N)c32)cc1 (stereo not given),n,n,n,n,u,70.8µM
Cc1cc(N)n(-c2ccc(S(N)(=O)=O)cc2[N+](=O)[O-])n1,u,n,n,n,n,n
COc1ccc(CNC(=O)CSc2nc(-c3ccc(OC)c(OC)c3)cc(C(F)(F)F)n2)cc1,n,n,n,x,x,u
CC[C@H](C)/C=C/C1=CC2=C(Cl)C(=O)[C@@]3(C)OC(=O)C(C(=O)[C@H](C)[C@@H](C)O)=C3C2=CO1,x,56µM,u,6µM,x,x
SMILES,G9a block,JMJD2A Tudor,HP1b chromo inh,PLK1 PBD inh,Sfp PPTase inh,BAZ2B block
COc1ccccc1N1C(=O)c2cccc3c(N(C)CCO)ccc(c23)C1=O,n,n,n,n,n,n
CC(C)(C)c1csc(N/N=C/c2cccnc2)n1,u,u,n,n,n,40µM
Cn1c(=O)n(C)c2cc([N+](=O)[O-])c(N3CCN(S(=O)(=O)c4ccc5ccccc5c4)CC3)cc21,n,n,n,n,n,n
CCCCCCCCS(=O)c1sc2nc3c(cc2c1N)CCCC3 (stereo not given),x,n,n,u,x,x
Cc1ccc(NC(=O)CC2Oc3ccccc3NC2=O)cc1C (stereo not given),n,n,n,x,x,n
COc1cc(CN2CCN(c3cccc(C)c3C)CC2)cc([N+](=O)[O-])c1O,11.2µM,2.24µM,u,n,n,50.1µM
O=C(CCN1C(=O)c2ccccc2Sc2ncccc21)Nc1ccc(F)cc1F,n,n,n,x,x,n
COc1ccc(-n2c(=O)c3c4c(sc3n(Cc3ccc(C(C)(C)C)cc3)c2=O)CCC4)c(OC)c1,u,u,n,x,x,n
CC1=CC(=O)c2ccccc2C1=O,8.9µM,n,n,n,u,u
CCCCOC(=O)c1ccc(NC(=S)NC(=O)c2c(Br)c(C)nn2C)cc1,n,n,n,n,4.5µM,n
COc1cc(NS(=O)(=O)c2ccc(NC(=O)c3ccc(Cl)cc3Cl)cc2)nc(OC)n1,n,n,n,x,x,n
CC(C)(C)C1CCc2c(sc(N)c2C(N)=O)C1 (stereo not given),4µM,n,n,u,50µM,n
CCN1CCCC1CNCc1ccc(OCc2ccc(Cl)nc2)c(OC)c1 (stereo not given),u,n,n,n,n,n
O=C(CN1CCN(S(=O)(=O)c2ccc(Cl)cc2)CC1)Nc1ccc2c(c1)OCO2,n,n[11.4 µM],n,27µM,n,n
NS(=O)(=O)c1ccc(-c2ccc(/C=N/Nc3ccc(C(=O)O)cc3)o2)cc1,x,n[11.4 µM],n,n,50µM,n
O=C(O)c1ccc(N=Nc2c(O)[nH]c3cc(Cl)ccc23)cc1,n,n,n,n,n,n
O=C(Cc1ccccc1[N+](=O)[O-])NCCSCc1c(F)cccc1Cl,n[12.7 µM],n,n,n,n,n
COCCNC(=O)C1Nc2ccc(C(F)(F)F)cc2C2C=CCC12 (stereo not given),x,n,n,n,x,x
CCOC(=O)c1c(-c2ccccc2)csc1NC(=O)C1CCCO1 (stereo not given),u,n,n,23.8µM,31.6µM,n
COc1ccccc1N1CCN(C/C(C)=C/c2ccccc2)CC1,n[12.7 µM],n,n,n,n,56µM
COc1cc(/C=C2\C(C)=C(C#N)c3nc(N)c(C#N)c(C)c32)ccc1OCC(=O)O,25.1µM,n,n,26.7µM,u,56.2µM
COc1ccccc1C(=O)N1CCN(c2cccc(Cl)c2)CC1,n,n[11.4 µM],n,24µM,n,n
CCOC(=O)C1=C(CSc2nc(-c3ccncc3)ccc2C#N)OC(N)=C(C#N)C1c1cccnc1 (stereo not given),35µM,n,n,n,79µM,n
Cc1ccc(-n2nc(C(=O)N(C)c3ccc(C)c(C)c3)c3c4ccccc4n(C)c3c2=O)cc1,n,n,n,x,x,x
Cc1nc(-c2ccccc2O)n(-c2ccccc2)n1,n[12.7 µM],n,n,n,n,n
CCOc1cccc(C2C(C(=O)c3ccco3)=C(O)C(=O)N2Cc2ccncc2)c1 (stereo not given),35.5µM,u,n,n,n,n
O=C(Nc1c(-c2ccccc2)[nH][nH]c1=O)c1ccc(Br)cc1,x,x,x,n,x,x
COc1ccc(CNC2c3ccccc3-c3ccccc32)cc1OC,u,n,n,n,n,n
CSc1nc2sc3c(c2c(=O)n1-c1ccc(C)c(Cl)c1)CCN(C(C)=O)C3,n,n,n,x,x,79µM
